Measured values taken from publication PMC11006913.

Molecular target: HOXB4 (Homo sapiens, UniProt P17483 148-234)
Assay: PBM; 200 nM protein, PBS
Conditions: dsDNA, one strand shown

HOXB4, sequence (P17483 148-234): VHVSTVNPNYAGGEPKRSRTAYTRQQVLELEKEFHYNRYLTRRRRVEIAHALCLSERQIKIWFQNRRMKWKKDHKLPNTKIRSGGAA

Row | Sequence | binding signal
1 | GTCCCAAC | 7.52 upbm affinity estimate (log intensity, higher = more binding, comparable within an allelic series)
2 | AATTTCTG | 9.75 upbm affinity estimate (log intensity, higher = more binding, comparable within an allelic series)
3 | GAATAATC | 11.1 upbm affinity estimate (log intensity, higher = more binding, comparable within an allelic series)
4 | GTCGATGA | 9.83 upbm affinity estimate (log intensity, higher = more binding, comparable within an allelic series)
5 | AATAGCCA | 10.2 upbm affinity estimate (log intensity, higher = more binding, comparable within an allelic series)
6 | GGCTAATA | 11.6 upbm affinity estimate (log intensity, higher = more binding, comparable within an allelic series)
7 | CGTGCCGC | 7.33 upbm affinity estimate (log intensity, higher = more binding, comparable within an allelic series)
8 | AGGTCCAC | 7.8 upbm affinity estimate (log intensity, higher = more binding, comparable within an allelic series)
9 | AAATGTTA | 10.3 upbm affinity estimate (log intensity, higher = more binding, comparable within an allelic series)
10 | CAACAGAG | 7.94 upbm affinity estimate (log intensity, higher = more binding, comparable within an allelic series)
11 | CGAATCTC | 7.71 upbm affinity estimate (log intensity, higher = more binding, comparable within an allelic series)
12 | CACGTGCG | 7.64 upbm affinity estimate (log intensity, higher = more binding, comparable within an allelic series)
13 | GAATGAAC | 8.91 upbm affinity estimate (log intensity, higher = more binding, comparable within an allelic series)
14 | GGACCGAC | 7.66 upbm affinity estimate (log intensity, higher = more binding, comparable within an allelic series)
15 | ACTAATAA | 12 upbm affinity estimate (log intensity, higher = more binding, comparable within an allelic series)
16 | CACGTGGG | 7.46 upbm affinity estimate (log intensity, higher = more binding, comparable within an allelic series)
17 | AGGAGGAG | 7.49 upbm affinity estimate (log intensity, higher = more binding, comparable within an allelic series)
18 | GCGCGGGA | 7.68 upbm affinity estimate (log intensity, higher = more binding, comparable within an allelic series)
19 | ATAAAGTA | 10.5 upbm affinity estimate (log intensity, higher = more binding, comparable within an allelic series)
20 | CTGGGGGA | 7.75 upbm affinity estimate (log intensity, higher = more binding, comparable within an allelic series)

Row | Sequence | binding signal
21 | CGGGATGC | 7.47 upbm affinity estimate (log intensity, higher = more binding, comparable within an allelic series)
22 | CTCCCGGC | 7.38 upbm affinity estimate (log intensity, higher = more binding, comparable within an allelic series)
23 | TCATTGGA | 10.1 upbm affinity estimate (log intensity, higher = more binding, comparable within an allelic series)
24 | CAGAAGGC | 7.78 upbm affinity estimate (log intensity, higher = more binding, comparable within an allelic series)
25 | CCGACGGA | 7.67 upbm affinity estimate (log intensity, higher = more binding, comparable within an allelic series)
26 | ATTAGTTG | 11.2 upbm affinity estimate (log intensity, higher = more binding, comparable within an allelic series)
27 | CCGGGTTC | 7.62 upbm affinity estimate (log intensity, higher = more binding, comparable within an allelic series)
28 | CCAGTTGC | 7.75 upbm affinity estimate (log intensity, higher = more binding, comparable within an allelic series)
29 | AACGATAT | 10.7 upbm affinity estimate (log intensity, higher = more binding, comparable within an allelic series)
30 | CGGGCTGC | 7.97 upbm affinity estimate (log intensity, higher = more binding, comparable within an allelic series)
31 | AATACAAG | 9.55 upbm affinity estimate (log intensity, higher = more binding, comparable within an allelic series)
32 | CGGGAAAG | 7.44 upbm affinity estimate (log intensity, higher = more binding, comparable within an allelic series)
33 | ATCGTTCC | 9.81 upbm affinity estimate (log intensity, higher = more binding, comparable within an allelic series)
34 | CTAGGCAG | 8.13 upbm affinity estimate (log intensity, higher = more binding, comparable within an allelic series)
35 | GCTGGCGA | 7.41 upbm affinity estimate (log intensity, higher = more binding, comparable within an allelic series)
36 | CCCGTGCG | 7.96 upbm affinity estimate (log intensity, higher = more binding, comparable within an allelic series)
37 | CCTGGAAG | 7.71 upbm affinity estimate (log intensity, higher = more binding, comparable within an allelic series)
38 | ATTGATCC | 10.1 upbm affinity estimate (log intensity, higher = more binding, comparable within an allelic series)
39 | AAGCCAAT | 10.3 upbm affinity estimate (log intensity, higher = more binding, comparable within an allelic series)
40 | CCGTTATC | 9.78 upbm affinity estimate (log intensity, higher = more binding, comparable within an allelic series)
